Where “and” joins values, the source holds several entries; their conditions need not be identical. Equal entries are not always repeated. Records with an inconclusive call do not appear. More than one record can exist for a structure, and the calls need not agree. Calls of active or inactive are those of the source. Unless noted, calls follow the shape of the dose curve; as a rule, active = well fitted curve in the direction sought with a large enough effect in the repeat runs; inconclusive = weak or mixed curves; inactive = no such curve, though single readings can be large; an effect the other way counts as inactive or inconclusive.
What was measured:
[1] = qHTS assay to identify aromatase inhibitors - cell viability counter screen (AID 743084);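 also: cells stimulated with testosterone during compound exposure; nearly all actives have a fitted effect of over 55% in size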
[2] = target: Aryl hydrocarbon receptor (Homo sapiens) (UniProt P35869); test: qHTS assay to identify small molecule that activate the aryl hydrocarbon receptor (AhR) signaling pathway (AID 743085); also: nearly all actives have a fitted effect of over 15% in size; also: potency is read from the fitted curve at half-maximal effect;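 as to activation: HG2L7.5c1 human HepG2 liver cells with stably integrated DRE-driven firefly reporter; series mostly up to about 70 µM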
In short: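 HepG2 cells stably carrying a 20-DRE firefly luciferase reporter (HG2L7.5c1) treated with compound for 24 hr at 37C. Luciferase read by ONE-Glo luminescence, with CellTiter-Fluor viability read first.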

[3] = qHTS assay to identify small molecule that activate the aryl hydrocarbon receptor (AhR) signaling pathway - cell viability counter screen (AID 743086);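 also: HepG2 liver cells carrying the AhR DRE luciferase reporter; series mostly up to about 70 µM; nearly all actives have a fitted effect of over 45% in size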
In short: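 HepG2-AhR-luc (HG2L7.5c1) cells, 4000/well, were preincubated 5 h at 37C, exposed to compound in qHTS format for 24 hr at 37C, then given CellTiter-Fluor for 30 min; viability was read as fluorescence in the reporter wells.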

[4] = target: Peroxisome proliferator-activated receptor gamma (Homo sapiens) (UniProt P37231); test: qHTS assay to identify small molecule agonists of the peroxisome proliferator-activated receptor gamma (PPARg) signaling pathway (AID 743094; active = well fitted activation curve with a large enough effect in the signal ratio in the repeat runs, not every such curve was filed as active; the % refers to the signal ratio)
In short: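 GeneBLAzer PPARg UAS-bla HEK293H cells carrying a stably integrated beta-lactamase reporter were pre-incubated 5 h at 37C, then exposed to compounds in DMSO for 17 h at 37C; LiveBLAzer B/G FRET substrate was added for 1 h at room temperature and fluorescence read.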

[5] = target: Peroxisome proliferator-activated receptor gamma (Homo sapiens) (UniProt P37231); test: qHTS assay to identify small molecule antagonists of the peroxisome proliferator-activated receptor gamma (PPARg) signaling pathway (AID 743191; calls by dose curve; also: series mostly up to about 63 µM; nearly all actives have a fitted effect of over 30% in size)
In short: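 GeneBLAzer PPARg UAS-bla HEK293H cells carrying a UAS-driven beta-lactamase reporter were plated at 3000 cells/well, preincubated 5 h at 37C, then given compound for 17 h at 37C; LiveBLAzer B/G FRET substrate was read after 1 h at room temperature.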

[6] = qHTS assay to identify small molecule antagonists of the peroxisome proliferator-activated receptor gamma (PPARg) signaling pathway - cell viability counter screen (AID 743194); also: nearly all actives have a fitted effect of over 55% in size
In short: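 PPARg-UAS-bla HEK293H cells were plated, rested 5 h at 37 C, then treated with compounds plus rosiglitazone (50 nM final) for 17 h at 37 C; viability was then read by CellTiter-Glo luminescence after 30 min at room temperature.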

[7] = qHTS assay for small molecule agonists of the antioxidant response element (ARE) signaling pathway (AID 743202; active = well fitted activation curve with a large enough effect in the signal ratio in the repeat runs, not every such curve was filed as active; the % refers to the signal ratio; also: potency is read from the fitted curve at half-maximal effect)
In short: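 Read-out: LiveBLAzer B/G FRET substrate fluorescence after 2 h at room temperature, following 16 h compound treatment at 37 C of HepG2 cells carrying an ARE-driven beta-lactamase reporter.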

[8] = qHTS assay for small molecule agonists of the antioxidant response element (ARE) signaling pathway - cell viability counter screen (AID 743203; calls by dose curve; also: nearly all actives have a fitted effect of over 55% in size)
In short: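 CellSensor ARE-bla HepG2 cells, 2,000 per well, rested 5 hrs at 37C/5% CO2, then exposed to compound in DMSO for 16 hrs; viability read as CellTiter-Glo luminescence after 30 min at room temperature, in the reporter wells.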

[9] = qHTS assay for small molecule activators of the heat shock response signaling pathway - cell viability counter screen (AID 743209); also: nearly all actives have a fitted effect of over 50% in size
In short: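 CellSensor HSE-bla HeLa cells, plated overnight at 37 C/5% CO2, were exposed to compounds in DMSO for 5 h at 37 C. Viability was then read in the same wells by CellTiter-Glo luminescence after 30 min at room temperature.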

[10] = qHTS assay for small molecule activators of the heat shock response signaling pathway (AID 743210; active = well fitted activation curve with a large enough effect in the signal ratio in the repeat runs, with a control signal flat, not every such curve was filed as active; the % refers to the signal ratio; also: series mostly up to about 63 µM)
In short: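 HSE-bla HeLa cells (beta-lactamase reporter under heat shock response elements) were exposed to compounds for 5 h at 37 C, then loaded with LiveBLAzer B/G FRET substrate for 2.5 h at room temperature before fluorescence reading.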

Measured: Potency

Sequence of Aryl hydrocarbon receptor (Homo sapiens) (P35869 whole entry, looked up): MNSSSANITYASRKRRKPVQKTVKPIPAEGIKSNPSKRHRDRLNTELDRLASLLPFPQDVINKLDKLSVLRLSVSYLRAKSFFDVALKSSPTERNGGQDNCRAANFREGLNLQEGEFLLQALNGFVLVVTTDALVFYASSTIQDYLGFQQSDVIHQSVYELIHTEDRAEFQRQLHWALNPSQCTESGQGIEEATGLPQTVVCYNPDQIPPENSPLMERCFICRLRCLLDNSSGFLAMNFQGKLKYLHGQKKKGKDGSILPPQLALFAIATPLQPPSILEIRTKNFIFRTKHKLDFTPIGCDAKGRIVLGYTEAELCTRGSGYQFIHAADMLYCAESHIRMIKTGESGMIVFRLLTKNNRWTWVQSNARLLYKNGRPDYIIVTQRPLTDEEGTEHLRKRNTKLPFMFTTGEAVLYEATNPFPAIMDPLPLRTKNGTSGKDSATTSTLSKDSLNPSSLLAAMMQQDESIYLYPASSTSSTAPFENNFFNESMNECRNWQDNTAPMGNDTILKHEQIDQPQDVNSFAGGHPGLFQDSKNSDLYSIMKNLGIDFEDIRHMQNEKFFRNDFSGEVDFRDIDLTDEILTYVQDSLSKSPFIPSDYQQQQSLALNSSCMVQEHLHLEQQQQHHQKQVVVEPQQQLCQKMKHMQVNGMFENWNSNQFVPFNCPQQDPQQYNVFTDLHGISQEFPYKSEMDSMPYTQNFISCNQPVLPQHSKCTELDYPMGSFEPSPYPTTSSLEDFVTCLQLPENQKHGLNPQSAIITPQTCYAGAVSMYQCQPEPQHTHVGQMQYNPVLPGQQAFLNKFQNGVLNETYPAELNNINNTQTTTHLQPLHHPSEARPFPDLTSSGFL
Sequence of Peroxisome proliferator-activated receptor gamma (Homo sapiens) (P37231 whole entry, looked up): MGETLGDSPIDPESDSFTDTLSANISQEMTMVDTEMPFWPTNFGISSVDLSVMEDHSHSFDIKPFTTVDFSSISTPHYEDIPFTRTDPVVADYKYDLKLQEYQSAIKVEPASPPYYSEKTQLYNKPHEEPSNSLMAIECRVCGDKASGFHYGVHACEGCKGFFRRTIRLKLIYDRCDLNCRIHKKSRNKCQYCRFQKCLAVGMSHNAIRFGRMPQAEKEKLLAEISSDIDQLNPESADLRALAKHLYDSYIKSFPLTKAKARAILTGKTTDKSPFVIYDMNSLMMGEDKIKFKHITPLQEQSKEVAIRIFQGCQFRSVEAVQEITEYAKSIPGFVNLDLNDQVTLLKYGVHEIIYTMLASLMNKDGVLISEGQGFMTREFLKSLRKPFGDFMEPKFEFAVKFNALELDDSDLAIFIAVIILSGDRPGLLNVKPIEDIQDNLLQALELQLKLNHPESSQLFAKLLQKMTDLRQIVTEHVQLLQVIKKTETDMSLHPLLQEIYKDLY

CC(Oc1ccc(Cl)cc1Cl)C(=O)O (stereo not given)
inactive: all assays above

BrCCBr
not listed: [9] | [10]
inactive: all other assays above

CCOP(=S)(OCC)Oc1cnc2ccccc2n1
inactive and 10.9 µM (active): [2]
inactive: all other assays above

CC(=O)C=C(C)C
inactive: all assays above

COC(=O)c1ccccc1N
not listed: [9]
inactive: all other assays above

Cc1[nH]c(=O)n(C(C)(C)C)c(=O)c1Cl
inactive: all assays above

O=[N+]([O-])c1ccccc1
not listed: [10]
inactive: all other assays above

CC(C)NC(=O)N1CC(=O)N(c2cc(Cl)cc(Cl)c2)C1=O
active: [2] 4.86 µM and 15.4 µM
not listed: [10]
inactive: all other assays above

COC(=O)NS(=O)(=O)c1ccc(N)cc1
not listed: [10]
inactive: all other assays above

OC(O)C(Cl)(Cl)Cl
not listed: [10]
inactive: all other assays above

O=[N+]([O-])c1ccc([As](=O)(O)O)cc1
active: [7] 54.5 µM
not listed: [9]
inactive: all other assays above

Cc1cc(-c2cc(C)c(N)c(C)c2)cc(C)c1N
active: [2] 1.54 µM and 756 nM
not listed: [9]
inactive: all other assays above

C#CCN(C)[C@H](C)Cc1ccccc1
not listed: [9] | [10]
inactive: all other assays above

CCCCCOC(=O)c1ccccc1C(=O)OCCCCC
not listed: [9]
inactive: all other assays above

O=c1[nH]c(=O)[nH]c(=O)[nH]1
inactive: all assays above

CCN(CC)c1ccccc1
inactive: all assays above

Cc1cc(Cl)ccc1O
inactive: all assays above

Nc1c(Cl)c(Cl)nc(C(=O)O)c1Cl
active: [2] 34 µM
inactive: all other assays above

[O-][Cl+2]([O-])O
not listed: [9]
inactive: all other assays above

O=Cc1cccc(Oc2ccccc2)c1
inactive: all assays above

c1ccc(OP(Oc2ccccc2)Oc2ccccc2)cc1
inactive: all assays above

O=NN1CCCC1
inactive: all assays above

O=C(O)c1ccccn1
inactive: all assays above

CCNc1nc(NC(C)C)nc(SC)n1
not listed: [9]
inactive: all other assays above

NCCc1ccc(O)cc1
not listed: [9] | [10]
inactive: all other assays above

CN=C=S
not listed: [9]
inactive: all other assays above

c1ccc(-c2ccccc2)cc1
inactive: all assays above

COC(=O)c1ccccc1C(=O)OC
inactive: all assays above

CCCCN(CC)C(=O)SCCC
not listed: [9]
inactive: all other assays above

O=c1ccc(=O)[nH][nH]1
inactive: all assays above

CC(C)=C[C@@H]1[C@@H](C(=O)OCc2coc(Cc3ccccc3)c2)C1(C)C
inactive: all assays above

Cc1ccccc1O
inactive: all assays above

c1cc2c3c(cccc3c1)CC2
inactive: all assays above

C1CN2CCN1CC2
inactive: all assays above

Nc1ccc(Cc2ccc(N)cc2)cc1
active: [2] 30.1 µM
not listed: [9]
inactive: all other assays above

CC(C)(C)OOC(=O)c1ccccc1
inactive: all assays above

ClCc1cccnc1
not listed: [8]
inactive: all other assays above

O=NN1CCCCCCC1
not listed: [8]
inactive: all other assays above

COCCl
not listed: [8] | [9]
inactive: all other assays above

CC1C=[C-]C=C1.[C-]#[O+].[C-]#[O+].[C-]#[O+].[Mn]
not listed: [9]
inactive: all other assays above

O=[N+]([O-])c1ccc(Oc2ccc(Cl)cc2Cl)cc1
not listed: [8]
inactive: all other assays above

CCC[CH2][Sn]([Cl])([Cl])[Cl]
active: [7] 1.1 µM and 2.43 µM
not listed: [8]
inactive: all other assays above

CN(N=O)c1ccccc1
not listed: [9]
inactive: all other assays above

CC(C)C1(C)N=C(c2nc3ccccc3cc2C(=O)O)NC1=O (stereo not given)
not listed: [8]
inactive: all other assays above

CCC12COCN1COC2
not listed: [8]
inactive: all other assays above

Cc1ccc(N)cc1N
active: [2] 21.1 µM and 27.3 µM
not listed: [8]
inactive: all other assays above

CCCN(CCC)N=O
not listed: [8]
inactive: all other assays above

Clc1ccc(Cl)cc1
not listed: [8]
inactive: all other assays above

CC(Br)C(=O)O (stereo not given)
not listed: [9]
inactive: all other assays above

CCCCCCCCCl
not listed: [9]
inactive: all other assays above

CCN(CC)CCO
not listed: [9]
inactive: all other assays above

— PubChem BioAssay (Tox21)
